# Source: PubChem BioAssay (NCATS)
# Results filed as inconclusive are left out. Where a call stands in place of a potency, no number is given. The source made the active and inactive calls. Unless noted, calls come from the whole dose curve.
# How the values were obtained:
# [1] = Natriuretic polypeptide receptor (hNpr1) antagonism - Pilot counterscreen GloSensor control cell line (AID 1347045); note: potency is the fitted concentration of half-maximal effect
# Procedure, shortened: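 This counterscreen uses HEK293 cells expressing the GIP/pGS-40F cGMP biosensor. Compound-treated cells are challenged with 50 uM sodium nitroprusside, and the luciferase signal is compared before and after stimulation.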
# [2] = biological target: Atrial natriuretic peptide receptor 1 (Homo sapiens) (UniProt P16066); experiment: Natriuretic polypeptide receptor (hNpr1) antagonism - Pilot screen (AID 1347049);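 note: agonist-evoked cGMP luminescence read 20 min after hNppA addition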; note: potency is the fitted concentration of half-maximal effect
# Sequence of Atrial natriuretic peptide receptor 1 (Homo sapiens) (P16066 whole entry, looked up): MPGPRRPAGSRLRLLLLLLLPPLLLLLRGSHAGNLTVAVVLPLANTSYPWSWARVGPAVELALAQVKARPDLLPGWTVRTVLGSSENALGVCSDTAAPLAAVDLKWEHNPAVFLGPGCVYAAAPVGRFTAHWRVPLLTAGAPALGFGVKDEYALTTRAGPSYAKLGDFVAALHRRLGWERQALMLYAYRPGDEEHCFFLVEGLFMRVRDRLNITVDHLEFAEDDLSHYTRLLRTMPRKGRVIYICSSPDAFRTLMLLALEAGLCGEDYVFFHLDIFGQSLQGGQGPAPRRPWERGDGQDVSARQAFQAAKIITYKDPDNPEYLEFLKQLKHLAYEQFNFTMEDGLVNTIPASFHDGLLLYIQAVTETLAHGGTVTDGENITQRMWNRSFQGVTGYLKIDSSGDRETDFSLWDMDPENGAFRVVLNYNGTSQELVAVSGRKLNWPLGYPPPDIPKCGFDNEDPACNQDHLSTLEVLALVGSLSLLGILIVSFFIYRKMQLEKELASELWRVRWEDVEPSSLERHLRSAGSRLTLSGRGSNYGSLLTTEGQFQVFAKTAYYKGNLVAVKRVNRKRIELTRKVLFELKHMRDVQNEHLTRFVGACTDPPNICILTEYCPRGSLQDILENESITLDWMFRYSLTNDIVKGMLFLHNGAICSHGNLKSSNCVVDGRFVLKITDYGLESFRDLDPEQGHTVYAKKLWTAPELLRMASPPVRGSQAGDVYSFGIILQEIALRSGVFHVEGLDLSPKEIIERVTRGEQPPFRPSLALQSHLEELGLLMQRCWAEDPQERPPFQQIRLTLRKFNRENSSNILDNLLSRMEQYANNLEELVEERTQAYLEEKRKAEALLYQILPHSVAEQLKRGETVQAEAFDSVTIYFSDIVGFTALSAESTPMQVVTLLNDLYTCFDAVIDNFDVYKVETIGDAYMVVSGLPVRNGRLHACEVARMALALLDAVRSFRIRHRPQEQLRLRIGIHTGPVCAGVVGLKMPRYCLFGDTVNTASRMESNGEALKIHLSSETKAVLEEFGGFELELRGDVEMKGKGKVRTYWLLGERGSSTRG
# Procedure, shortened: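 HEK293 cells expressing hNpr1 and GloSensor cGMP luciferase, 1500/well, loaded with 2% GloSensor reagent 2 h, compound 30 min at room temperature; luminescence read before and 20 min after 0.1 nM hNppA stimulation.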
# [3] = biological target: Atrial natriuretic peptide receptor 2 (Homo sapiens) (UniProt P20594); experiment: Natriuretic polypeptide receptor (hNpr2) antagonism - Pilot subtype selectivity assay (AID 1347050); note: potency is the fitted concentration of half-maximal effect
# Sequence of Atrial natriuretic peptide receptor 2 (Homo sapiens) (P20594 whole entry, looked up): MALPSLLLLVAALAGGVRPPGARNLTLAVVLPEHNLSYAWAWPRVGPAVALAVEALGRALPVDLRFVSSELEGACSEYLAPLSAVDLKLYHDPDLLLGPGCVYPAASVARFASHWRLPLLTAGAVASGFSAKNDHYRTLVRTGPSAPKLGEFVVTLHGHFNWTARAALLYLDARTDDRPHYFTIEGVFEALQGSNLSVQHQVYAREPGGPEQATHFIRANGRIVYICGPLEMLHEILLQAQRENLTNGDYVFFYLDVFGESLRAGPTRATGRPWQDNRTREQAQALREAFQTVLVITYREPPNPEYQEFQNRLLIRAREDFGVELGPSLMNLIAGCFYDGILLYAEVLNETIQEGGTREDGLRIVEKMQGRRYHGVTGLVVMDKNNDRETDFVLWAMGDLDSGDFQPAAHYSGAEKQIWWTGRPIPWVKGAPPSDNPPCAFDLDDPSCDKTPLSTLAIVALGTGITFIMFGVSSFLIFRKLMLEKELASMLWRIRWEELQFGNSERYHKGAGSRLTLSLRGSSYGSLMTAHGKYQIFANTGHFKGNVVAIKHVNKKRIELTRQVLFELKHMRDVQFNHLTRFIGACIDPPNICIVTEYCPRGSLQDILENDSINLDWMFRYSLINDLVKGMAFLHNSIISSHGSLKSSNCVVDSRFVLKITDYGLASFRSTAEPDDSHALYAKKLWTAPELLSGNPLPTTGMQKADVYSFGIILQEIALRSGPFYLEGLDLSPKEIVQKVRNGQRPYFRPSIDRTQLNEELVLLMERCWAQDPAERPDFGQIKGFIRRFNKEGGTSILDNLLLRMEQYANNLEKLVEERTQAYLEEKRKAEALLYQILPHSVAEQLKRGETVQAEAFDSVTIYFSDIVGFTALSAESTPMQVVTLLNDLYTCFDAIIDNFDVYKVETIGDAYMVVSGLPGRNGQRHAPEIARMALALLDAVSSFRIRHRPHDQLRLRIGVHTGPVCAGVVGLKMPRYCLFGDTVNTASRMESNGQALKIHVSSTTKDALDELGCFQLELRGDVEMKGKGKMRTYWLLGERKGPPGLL
# Procedure, shortened: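 HEK293 cells expressing hNpr2 and a GloSensor cGMP luciferase sensor, 1500/well, preloaded 2 h with 2% GloSensor reagent, compound 30 min, then 1 nM hNppC for 20 min. Antagonism from luminescence after versus baseline pre-read; LOPAC in 1:5 titrations.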
# [4] = NS1 protein of Zika virus - qHTS assay to identify small molecule inhibitors in human HEK 293 cells (AID 1347053; active = well fitted curve in the direction sought with a large enough effect; an effect the other way counts as inactive or inconclusive; note: series mostly up to about 46 µM; nearly all actives have a fitted effect of over 55% in size)
# Procedure, shortened: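 HEK 293 cells, seeded 20 h at 37 C, were pretreated with compound 1 h, then infected with ZIKV MR766 (MOI = 0.5) for 24 h. NS1 was read by TR-FRET with two anti-NS1 antibodies, normalized to uninfected and infected wells.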
# [5] = biological target: T1, Tyrosine-protein phosphatase non-receptor type substrate 1 (Homo sapiens) + Leukocyte surface antigen CD47 (Homo sapiens) (UniProt P78324+Q08722); experiment: CD47-SIRPalpha protein protein interaction - LANCE assay qHTS validation (AID 1347057; active = well fitted curve in the direction sought with a large enough effect in the signal ratio, with a control signal flat, not every such curve was filed as active; the % refers to the signal ratio; note: series mostly up to about 38 µM)
# T1 sequence (P78324 whole entry, looked up): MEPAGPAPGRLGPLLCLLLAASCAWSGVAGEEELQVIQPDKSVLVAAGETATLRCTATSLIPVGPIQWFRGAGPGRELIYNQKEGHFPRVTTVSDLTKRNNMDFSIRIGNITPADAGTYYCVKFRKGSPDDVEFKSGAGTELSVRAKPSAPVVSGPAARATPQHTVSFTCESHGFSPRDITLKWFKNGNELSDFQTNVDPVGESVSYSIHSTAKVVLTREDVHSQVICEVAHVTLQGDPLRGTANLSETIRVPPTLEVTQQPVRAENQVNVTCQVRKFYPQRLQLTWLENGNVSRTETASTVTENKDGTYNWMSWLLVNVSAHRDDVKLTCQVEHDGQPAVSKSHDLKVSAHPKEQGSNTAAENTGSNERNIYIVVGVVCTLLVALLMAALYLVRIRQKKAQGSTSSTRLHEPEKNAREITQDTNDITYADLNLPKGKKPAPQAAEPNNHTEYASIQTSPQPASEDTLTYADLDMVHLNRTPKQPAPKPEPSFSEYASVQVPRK
# T1 sequence (Q08722 whole entry, looked up): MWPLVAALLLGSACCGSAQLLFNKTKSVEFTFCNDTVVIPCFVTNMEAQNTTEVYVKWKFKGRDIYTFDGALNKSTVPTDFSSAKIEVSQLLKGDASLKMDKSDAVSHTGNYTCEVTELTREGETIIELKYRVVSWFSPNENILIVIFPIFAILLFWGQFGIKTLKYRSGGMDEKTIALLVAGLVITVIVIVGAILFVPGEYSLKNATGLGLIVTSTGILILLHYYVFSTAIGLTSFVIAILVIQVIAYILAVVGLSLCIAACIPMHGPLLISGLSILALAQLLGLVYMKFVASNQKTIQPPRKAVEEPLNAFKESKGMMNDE
# Procedure, shortened: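 First, His-tagged CD47 and Eu-labelled anti-His antibody met the compound for 30 min; next, site-specifically biotinylated SIRPalpha was added for 30 min; finally streptavidin-APC was added before reading the TR-FRET ratio.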
# [6] = biological target: T1, Tyrosine-protein phosphatase non-receptor type substrate 1 (Homo sapiens) + Leukocyte surface antigen CD47 (Homo sapiens); experiment: CD47-SIRPalpha protein protein interaction - HTRF assay qHTS validation (AID 1347058; active = well fitted curve in the direction sought with a large enough effect in the signal ratio, not every such curve was filed as active; the % refers to the signal ratio;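 note: recombinant soluble extracellular CD47 with His tag and biotinylated SIRPalpha domains; series mostly up to about 38 µM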)
# Procedure, shortened: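 TR-FRET read (Ch1/Ch2 ratio) of soluble extracellular CD47 and Avi-biotinylated SIRPalpha domains in PBS pH 7.4 with 0.05% IGEPAL; 7-point compound titration. Sequential 30 min room-temperature steps; non-biotinylated SIRPalpha as control inhibitor.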
# [7] = biological target: T1, Tyrosine-protein phosphatase non-receptor type substrate 1 (Homo sapiens) + Leukocyte surface antigen CD47 (Homo sapiens); experiment: CD47-SIRPalpha protein protein interaction - Alpha assay qHTS validation (AID 1347059; active = well fitted curve in the direction sought with a large enough effect; an effect the other way counts as inactive or inconclusive;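 note: bead proximity luminescence from CD47 binding SIRPalpha after compound preincubation with SIRPalpha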)
# Procedure, shortened: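 Biotinylated Avi-tagged SIRPalpha (25 nM) preincubated 30 min with compound, then His-tagged CD47 (12.5 nM) added 30 min; AlphaScreen with Ni-NTA acceptor and streptavidin donor beads. PBS pH 7.4, 0.05% IGEPAL, room temperature; 7-point titrations.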
# [8] = biological target: Parathyroid hormone/parathyroid hormone-related peptide receptor (Homo sapiens) (UniProt Q03431); experiment: qHTS for PTHR1 Agonists: Optimization Screen against the NCGC LOPAC library (AID 1347079; active = well fitted curve in the direction sought with a large enough effect; an effect the other way counts as inactive or inconclusive;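 note: GloSensor cAMP luminescence in HEK-293 GP2 cells expressing human PTHR1 with IBMX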)
# Sequence of Parathyroid hormone/parathyroid hormone-related peptide receptor (Homo sapiens) (Q03431 whole entry, looked up): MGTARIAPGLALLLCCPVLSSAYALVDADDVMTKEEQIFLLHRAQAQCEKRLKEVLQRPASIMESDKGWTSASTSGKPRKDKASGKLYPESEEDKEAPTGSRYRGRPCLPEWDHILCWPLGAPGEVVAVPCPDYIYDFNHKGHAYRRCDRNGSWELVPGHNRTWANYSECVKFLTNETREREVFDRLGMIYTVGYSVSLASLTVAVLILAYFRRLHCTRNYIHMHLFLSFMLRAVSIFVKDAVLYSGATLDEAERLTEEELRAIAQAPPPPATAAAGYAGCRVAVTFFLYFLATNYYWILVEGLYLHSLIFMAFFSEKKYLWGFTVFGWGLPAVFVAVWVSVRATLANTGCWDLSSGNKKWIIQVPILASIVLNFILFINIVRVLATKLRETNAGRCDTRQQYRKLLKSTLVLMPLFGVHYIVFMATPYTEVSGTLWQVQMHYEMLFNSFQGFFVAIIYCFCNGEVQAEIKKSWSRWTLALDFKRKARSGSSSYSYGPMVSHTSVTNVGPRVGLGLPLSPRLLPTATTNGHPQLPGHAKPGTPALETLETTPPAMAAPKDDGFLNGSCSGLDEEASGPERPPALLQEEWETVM
# Procedure, shortened: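 Compounds were tested across a qHTS titration. PTHR1-expressing GP2 cells report cAMP rises via GloSensor luminescence after 1 hr compound exposure at 37C with IBMX present.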
# [9] = qHTS of pediatric cancer cell lines to identify multiple opportunities for drug repurposing: Primary screen for TC32 cells (AID 1347089; active = well fitted curve in the direction sought with a large enough effect; an effect the other way counts as inactive or inconclusive; note: nearly all actives have a fitted effect of over 60% in size)
# Procedure, shortened: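 In the primary qHTS, MIPE compounds were tested at 11 concentrations (0.78 nM to 46 µM) and NPC compounds at 8 (0.59 nM to 46 µM) on TC32 cells for 48 h. CellTiter-Glo luminescence gave viability.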
# [10] = qHTS of pediatric cancer cell lines to identify multiple opportunities for drug repurposing: Primary screen for DAOY cells (AID 1347090; active = well fitted curve in the direction sought with a large enough effect; an effect the other way counts as inactive or inconclusive; note: series mostly up to about 46 µM; nearly all actives have a fitted effect of over 55% in size)
# Procedure, shortened: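 Viability measured as metabolically active cells via CellTiter-Glo luminescence following 48 hours of compound exposure, 11-point dilutions in confirmatory testing. 500-1,000 cells/well plated 5 hours before dosing; controls were DMSO and 2.3 µM bortezomib.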
SMILES,Potency [1],Potency [2],Potency [3],Potency [4],Potency [5],outcome [6],Potency [7],Potency [8],Potency [9],Potency [10]
CSc1nc(N)c2ncn([C@@H]3O[C@H](COP(=O)(O)OP(=O)(O)OP(=O)(O)O)[C@@H](O)[C@H]3O)c2n1,inactive,inactive,inactive,inactive,inactive,inactive,inactive,inactive,,
CCC1C(=O)OCC1Cc1cncn1C (stereo not drawn),inactive,inactive,inactive,inactive,inactive,inactive,inactive,inactive,inactive,inactive
O=C(O)c1cc(=O)c2c(Cl)cc(Cl)cc2[nH]1,inactive,inactive,inactive,inactive,inactive,inactive,,,,
CN(C)CCCO[C@@H]1[C@H]2OC(C)(C)O[C@H]2O[C@@H]1[C@H](O)CO,inactive,inactive,inactive,,,,,inactive,,
CN(C)C(N)=NCCC[C@H](N)C(=O)O,inactive,inactive,inactive,inactive,inactive,inactive,inactive,inactive,,
CCN1/C(=C/C(C)=O)Sc2ccc(OC)cc21,inactive,inactive,inactive,inactive,inactive,inactive,inactive,inactive,,
CN1CC(=O)N/C1=N/C(=O)Nc1cccc(Cl)c1,inactive,inactive,inactive,inactive,inactive,inactive,inactive,inactive,inactive,inactive
CC(COc1ccc(/C=C/c2ccccc2)cc1)[N+](C)(C)C (stereo not drawn),inactive,inactive,inactive,,,,,inactive,,
CO/N=C(\C(=O)N[C@@H]1C(=O)N2C(C(=O)O)=C(COC(C)=O)CS[C@H]12)c1csc(N)n1,inactive,inactive,inactive,inactive,inactive,inactive,inactive,inactive,,
O=[N+]([O-])c1ccc(CSc2ncnc3c2ncn3[C@@H]2O[C@H](CO)[C@@H](O)[C@H]2O)cc1,inactive,inactive,inactive,inactive,inactive,,inactive,inactive,,
CCCC1(C)C(C#N)(C#N)C1(C#N)C#N,5.85 µM (active),8.49 µM (active),4.65 µM (active),,,,,,,
Cc1ccc(O)c(N=Nc2ccccc2)n1,7.36 µM (active),16.9 µM (active),10.4 µM (active),,inactive,,,,,
CN1CCc2cccc3c2C1Cc1ccc(O)c(O)c1-3 (stereo not drawn),inactive,inactive,inactive,inactive,,,inactive,inactive,,
O=C1C(SCCO)=C(SCCO)C(=O)c2ccccc21,2.07 µM (active),5.36 µM (active),2.93 µM (active),,inactive,,inactive,inactive,,
CNc1ncnc2c1ncn2[C@@H]1O[C@H](CO)[C@@H](O)[C@H]1O,inactive,inactive,inactive,inactive,inactive,inactive,inactive,,,
O=c1[nH]c2cc(Cl)c(Cl)cc2[nH]c1=O,inactive,inactive,inactive,,,,,inactive,,
O=C(Nc1cccc(C(=O)Nc2ccc(S(=O)(=O)O)c3cc(S(=O)(=O)O)cc(S(=O)(=O)O)c23)c1)Nc1cccc(C(=O)Nc2ccc(S(=O)(=O)O)c3cc(S(=O)(=O)O)cc(S(=O)(=O)O)c23)c1,inactive,inactive,inactive,inactive,inactive,,,inactive,,
CC(=O)SCC[N+](C)(C)C,inactive,inactive,inactive,inactive,inactive,inactive,inactive,inactive,,
C[N+]1(C)CCC(OC(=O)C(c2ccccc2)c2ccccc2)CC1,inactive,inactive,inactive,inactive,inactive,inactive,,inactive,,
O=C(O)CC[C@@H](C(=O)O)N1C(=O)c2ccccc2C1=O,inactive,inactive,inactive,inactive,inactive,inactive,inactive,inactive,,
Oc1ccc(C2CNCc3sccc32)cc1O (stereo not drawn),inactive,inactive,inactive,inactive,inactive,inactive,,inactive,,
Nc1ncnc2c1ncn2[C@@H]1O[C@H](COP(=O)(O)OP(=O)(O)OP(=O)(O)OP(=O)(O)OC[C@@H]2O[C@H](n3cnc4c(N)ncnc43)[C@@H](O)[C@H]2O)[C@@H](O)[C@H]1O,inactive,inactive,inactive,inactive,inactive,inactive,inactive,inactive,,
CNC(=O)[C@H]1O[C@@H](n2cnc3c(NCc4ccc(N)cc4)ncnc32)[C@H](O)[C@@H]1O,inactive,inactive,inactive,inactive,inactive,inactive,,inactive,,
O=C(O)[C@@H]1C[C@@H](C(=O)O)N1,inactive,inactive,inactive,,,,,inactive,,
Cc1ccccc1CNc1ncnc2c1ncn2C1OC(CO)C(O)C1O (stereo not drawn),inactive,inactive,inactive,,,,,inactive,,
O=C(O)c1cc([N+](=O)[O-])ccc1NCCCc1ccccc1,inactive,inactive,inactive,inactive,inactive,,inactive,,,
CCCCN1CCC(n2c(=O)[nH]c3ccccc32)CC1,inactive,inactive,inactive,,,,,inactive,,
COc1ccc(/C=C/C(=O)Nc2ccccc2C(=O)O)cc1OC,1.85 µM (active),9.53 µM (active),3.69 µM (active),inactive,inactive,,inactive,inactive,,
Cc1nc2sccn2c(=O)c1CCN1CCC(=C(c2ccccc2)c2ccc(F)cc2)CC1,inactive,inactive,inactive,,,,,inactive,,
